Reference: PubChem BioAssay (EPA / NIEHS)
Values joined by “and” are separate entries in the source; they are usually repeats but may differ in a detail not shown here. Equal values may be shown once. Records with an inconclusive call do not appear. Some compounds were tested as several samples or in several runs, with calls that do not always agree. Active and inactive are the calls of the source. The calls were made as follows, unless noted: active = hit-call score of the fitted dose curve at least 0.9, where 1 is the maximum; inactive = score below 0.9.

Assays:
[1] = ACEA_ER_80hr: ACEA Biosciences xCELLigence Real-Time Cell Analysis on Estrogen Receptor Agonism for Proliferation (AID 2282667; active = hit-call score of the fitted dose curve at least 0.9, where 1 is the maximum); details: T47D proliferation, impedance (xCELLigence), 80 h
Procedure, shortened: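 T-47D cells monitored by electrical impedance (xCELLigence) with compound present throughout; 80 h timepoint, positive-direction fitting versus DMSO. Eight-point 1:4 dilutions from 100 uM final, duplicate plates.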

[2] = ATG_CRE_CIS: Attagene CIS-FACTORIAL HepG2 Assay for human cAMP Responsive Element (CRE) binding protein 3 (AID 2282926); details: HepG2 CRE cis-reporter, Attagene multiplexed mRNA; actives raise or lower the signal
Procedure, shortened: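 Induced reporter mRNA from a CRE cis element, measured in HepG2 among many multiplexed units at 24 h. Detection used RT-PCR plus capillary electrophoresis of fluorescent fragments; DMSO served as negative control.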

[3] = target: CCAAT/enhancer-binding protein beta (Homo sapiens) (UniProt P17676); assay: ATG_C_EBP_CIS: Attagene CIS-FACTORIAL HepG2 Assay for human CCAAT/Enhancer Binding Protein (C/EBP) beta (AID 2282927); details: HepG2 Attagene cis-factorial transcription factor reporter; actives raise or lower the signal
Procedure, shortened: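 HepG2, transient MRTU transfection, 24 h treatment. RT-PCR plus CE fluorescence; DMSO negative control, bidirectional fit.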

[4] = ATG_CMV_CIS: Attagene CIS-FACTORIAL HepG2 Assay for human CMV (Internal Marker) (AID 2282928); details: HepG2 CMV promoter reporter, transcription factor profiling; actives raise or lower the signal;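 also: endpoint acts as a background internal control marker rather than a target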
Procedure, shortened: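 Bidirectional fits against DMSO are applied to reporter mRNA, read by RT-PCR with capillary electrophoresis, from HepG2 cells exposed 24 h. The endpoint serves as an internal CMV background marker within the cis-factorial reporter panel.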

[5] = ATG_DR4_LXR_CIS: Attagene CIS-FACTORIAL HepG2 Assay for human Liver X Receptor (LXR), DR4 submotif (AID 2282929); details: HepG2 Attagene DR4 cis-reporter, mRNA transcription; actives raise or lower the signal
Procedure, shortened: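 Total RNA from 24 h-treated, MRTU-transfected HepG2 cells underwent reverse transcription, PCR, fluorescent primer extension and restriction digestion before capillary electrophoresis. Both increases and decreases in reporter signal were fitted against DMSO.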

[6] = target: Aryl hydrocarbon receptor (Homo sapiens) (UniProt P35869); assay: ATG_Ahr_CIS: Attagene CIS-FACTORIAL HepG2 Assay for human Aryl Hydrocarbon Receptor (Ahr) (AID 2282930); details: HepG2 AhR cis-factorial reporter transcription; actives raise or lower the signal
Procedure, shortened: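 Endogenous factor activity is tracked through cis-promoter reporter units transfected into HepG2 cells. Transcript levels at 24 h are read by fluorescent RT-PCR and capillary electrophoresis, with activity in either direction scored relative to DMSO.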

[7] = ATG_AP_1_CIS: Attagene CIS-FACTORIAL HepG2 Assay for human Activator Protein 1 (AP-1) (AID 2282931); details: HepG2 Attagene cis-factorial AP-1 reporter mRNA; actives raise or lower the signal
Procedure, shortened: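 HepG2, transient cis-reporter transfection; 24 h; readout RT-PCR/CE fluorescence; DMSO baseline, gain and loss fitted.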

[8] = ATG_AP_2_CIS: Attagene CIS-FACTORIAL HepG2 Assay for human Activator Protein 2 (AP-2) (AID 2282932); details: HepG2 AP-2 cis-reporter, Attagene transcription factor profiling; actives raise or lower the signal
Procedure, shortened: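 Read-out: fluorescent reporter mRNA via RT-PCR and capillary electrophoresis, 24 h post-dose in transiently transfected HepG2. Endogenous factors drive cis-promoter reporters; gain or loss of signal fitted bidirectionally against DMSO.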

[9] = ATG_BRE_CIS: Attagene CIS-FACTORIAL HepG2 Assay for human Bone Morphogenetic Protein (BMP) Response Element (BRE) (AID 2282933); details: HepG2 BMP response element reporter, Attagene transcription factor profiling; actives raise or lower the signal
Procedure, shortened: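 HepG2 cells transiently transfected with CIS reporter units (endogenous TF activity, BMP response element), dosed 24 h. Reporter mRNA quantified by RT-PCR, fluorescent labelling and capillary electrophoresis; bidirectional fit vs DMSO baseline.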

[10] = target: Retinoic acid receptor alpha (Homo sapiens) (UniProt P10276); assay: ATG_DR5_RAR_CIS: Attagene CIS-FACTORIAL HepG2 Assay for human Retinoic Acid Receptor Alpha (RARE), DR5 submotif (AID 2282934); details: HepG2 Attagene cis-factorial RARE DR5 reporter, mRNA; actives raise or lower the signal;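 as to AC50: reporter responds to endogenous RAR alpha beta and gamma in HepG2 not RARA alone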
Procedure, shortened: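 After 24 h of chemical exposure, transiently transfected HepG2 cells were lysed for total RNA; the DR5-regulated reporter transcript was quantified via RT-PCR and capillary electrophoresis, with activity fitted bidirectionally against DMSO.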

Measured: AC50

Sequence of CCAAT/enhancer-binding protein beta (Homo sapiens) (P17676 whole entry, looked up): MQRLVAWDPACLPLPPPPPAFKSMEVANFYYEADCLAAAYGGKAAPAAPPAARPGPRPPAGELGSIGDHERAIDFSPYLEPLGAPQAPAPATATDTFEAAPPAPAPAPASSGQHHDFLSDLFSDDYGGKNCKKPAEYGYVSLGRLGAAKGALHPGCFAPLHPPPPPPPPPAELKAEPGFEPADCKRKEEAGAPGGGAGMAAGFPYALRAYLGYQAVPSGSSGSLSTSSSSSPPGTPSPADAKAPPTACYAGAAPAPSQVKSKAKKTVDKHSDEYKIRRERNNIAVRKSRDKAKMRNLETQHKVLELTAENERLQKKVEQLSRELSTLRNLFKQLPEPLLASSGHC
Sequence of Aryl hydrocarbon receptor (Homo sapiens) (P35869 whole entry, looked up): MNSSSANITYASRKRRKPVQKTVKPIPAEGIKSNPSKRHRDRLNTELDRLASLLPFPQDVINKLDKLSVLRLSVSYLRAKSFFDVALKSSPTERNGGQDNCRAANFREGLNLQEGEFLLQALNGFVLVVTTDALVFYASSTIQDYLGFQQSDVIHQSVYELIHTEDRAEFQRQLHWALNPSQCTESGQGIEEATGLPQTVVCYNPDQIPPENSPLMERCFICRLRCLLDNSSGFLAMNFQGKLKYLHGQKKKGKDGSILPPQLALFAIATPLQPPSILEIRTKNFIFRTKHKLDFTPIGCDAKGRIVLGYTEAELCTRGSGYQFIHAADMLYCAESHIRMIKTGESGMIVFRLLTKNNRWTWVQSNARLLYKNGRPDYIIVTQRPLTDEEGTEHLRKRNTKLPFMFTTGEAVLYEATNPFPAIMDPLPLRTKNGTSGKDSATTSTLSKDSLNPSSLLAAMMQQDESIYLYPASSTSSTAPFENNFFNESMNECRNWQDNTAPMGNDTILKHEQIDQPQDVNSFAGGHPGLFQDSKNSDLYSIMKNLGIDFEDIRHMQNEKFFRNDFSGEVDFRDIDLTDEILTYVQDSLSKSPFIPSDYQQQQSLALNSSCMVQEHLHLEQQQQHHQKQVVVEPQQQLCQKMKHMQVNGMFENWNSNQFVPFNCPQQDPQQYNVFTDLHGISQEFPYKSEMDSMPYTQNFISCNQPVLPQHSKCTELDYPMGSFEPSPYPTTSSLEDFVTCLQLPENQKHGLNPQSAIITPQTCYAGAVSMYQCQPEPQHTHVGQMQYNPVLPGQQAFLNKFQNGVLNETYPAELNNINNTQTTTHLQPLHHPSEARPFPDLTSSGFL
Sequence of Retinoic acid receptor alpha (Homo sapiens) (P10276 whole entry, looked up): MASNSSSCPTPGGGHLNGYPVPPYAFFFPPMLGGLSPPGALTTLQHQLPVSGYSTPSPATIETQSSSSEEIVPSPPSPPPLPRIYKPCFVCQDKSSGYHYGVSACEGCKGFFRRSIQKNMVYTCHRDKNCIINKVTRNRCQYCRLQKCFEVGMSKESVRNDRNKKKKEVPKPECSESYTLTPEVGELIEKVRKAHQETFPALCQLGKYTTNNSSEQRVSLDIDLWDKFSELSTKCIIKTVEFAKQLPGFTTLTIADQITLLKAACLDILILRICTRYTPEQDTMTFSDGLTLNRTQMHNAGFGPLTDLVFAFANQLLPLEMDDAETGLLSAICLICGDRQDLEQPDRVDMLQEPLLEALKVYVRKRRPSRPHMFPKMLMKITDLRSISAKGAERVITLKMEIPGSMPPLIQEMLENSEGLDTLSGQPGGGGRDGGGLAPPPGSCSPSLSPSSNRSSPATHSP

CC(C)=CCCC(C)CCOC(=O)C(C)C (stereo unspecified)
inactive: all assays above

O=C(O)C(F)(F)C(F)(F)F
inactive: all assays above

O=C(C=Cc1ccccc1)OCC=Cc1ccccc1
active: [5] 24.3 µM
inactive: all other assays above

FC(F)(F)C(F)(F)C(F)(F)C(F)(F)CCI
inactive: [1] | [2] | [3] | [4] | [5] | [6] | [7] | [8] | [9] | [10]
active: [6] 43.5 µM

O=C(O)C(F)(F)C(F)(F)C(F)(F)C(F)(F)C(F)(F)C(F)(F)C(F)(F)C(F)(F)Cl
active: [2] 50 µM | [5] 39.1 µM and 34.7 µM | [8] 83.2 µM
inactive: [1] | [2] | [3] | [4] | [6] | [7] | [8] | [9] | [10]

CN(C)Cc1ccccc1O
active: [1] 4.58 µM
inactive: all other assays above

CCCCC(CC)COP(=O)(O)OCC(CC)CCCC (stereo unspecified)
active: [5] 42 µM | [7] 60.6 µM
inactive: all other assays above

O=C(CC(=O)C(F)(F)C(F)(F)F)C(F)(F)F
active: [7] 150 µM
inactive: [1] | [2] | [3] | [4] | [5] | [6] | [7] | [8] | [9] | [10]

O=S(=O)(O)c1ccc2ccccc2c1
active: [6] 42.7 µM and 40.3 µM
not listed: [10]
inactive: all other assays above

O=C(O)C(F)(F)C(F)(F)C(F)(F)F
inactive: all assays above

CC(=O)Nc1ccc(N=Nc2cc(C)ccc2O)cc1
active: [6] 17.7 µM
inactive: all other assays above

C=C(C)C(=O)OCCC(F)(F)C(F)(F)C(F)(F)C(F)(F)C(F)(C(F)(F)F)C(F)(F)F
inactive: all assays above

c1ccc(-c2ccccc2-c2ccccc2)cc1
active: [1] 0.534 µM | [4] 29.8 µM | [5] 27.7 µM | [7] 58.7 µM
inactive: all other assays above

CO[Si](OC)(c1ccccc1)c1ccccc1
inactive: all assays above

FC(F)(I)C(F)(F)C(F)(F)C(F)(F)I
active: [1] 0.312 µM
inactive: all other assays above

C=CC/C=C/C/C=C/C/C=C/C
inactive: all assays above

OCC(F)(F)C(F)(F)C(F)(F)C(F)(F)C(F)(F)C(F)F
inactive: all assays above

Nc1ccc([N+](=O)[O-])cc1O
active: [6] 25.5 µM
inactive: all other assays above

CC(C)(C)C(=O)CC(=O)C(F)(F)C(F)(F)C(F)(F)F
inactive: all assays above

C1COCCN1
inactive: all assays above

CC(CCl)OP(=O)(OC(C)CCl)OC(C)CCl (stereo unspecified)
inactive: all assays above

CCN(Cc1cccc(S(=O)(=O)O)c1)c1ccc(C(=C2C=CC(=[N+](CC)Cc3cccc(S(=O)(=O)O)c3)C=C2)c2ccc(O)cc2S(=O)(=O)[O-])cc1
active: [6] 33 µM
inactive: all other assays above

COC(=O)CCC(F)(F)C(F)(F)C(F)(F)C(F)(F)F
inactive: all assays above

O=C(O)C(F)(F)C(F)(F)C(F)F
inactive: all assays above

FC(F)(F)C(F)(F)C(F)(F)C(F)(F)C(F)(F)C(F)(F)C(F)(F)I
inactive: all assays above

OC[C@@H](O)[C@@H](O)[C@H](O)[C@@H](O)CO
inactive: all assays above

CCCCCC=O
not listed: [10]
inactive: all other assays above

O=C(O)C=C(C(F)(F)F)C(F)(F)F
inactive: all assays above

FC(F)(Br)C(F)(F)C(F)(F)C(F)(F)C(F)(F)C(F)(F)Br
active: [1] 42.7 µM
inactive: all other assays above

CC(C)OC(=O)c1ccccc1C(=O)OC(C)C
inactive: all assays above

OCC(F)(F)C(F)(F)C(F)(F)C(F)(F)C(F)(F)C(F)(F)F
active: [3] 204 µM
inactive: all other assays above

Cc1cc(C)cc(O)c1
inactive: all assays above

C=CC(F)(F)C(F)(F)C(F)(F)C(F)(F)C(F)(F)C(F)(F)C(F)(F)C(F)(F)F
inactive: all assays above

Oc1ccc(Nc2ccccc2)cc1
active: [4] 41.8 µM
inactive: all other assays above

CCCCCCOC(=O)c1ccccc1
active: [6] 50.4 µM
not listed: [2]
inactive: all other assays above

COC(=O)C1CCC(C(=O)OC)CC1 (stereo unspecified)
inactive: all assays above

CCc1ccc(C(c2ccc(CC)cc2)C(Cl)Cl)cc1
active: [4] 100 µM | [5] 51 µM | [7] 66.5 µM
inactive: all other assays above

CS(C)(=O)=O
not listed: [2]
inactive: all other assays above

CCCCCCC(C)OC(=O)CCCCC(=O)OC(C)CCCCCC (stereo unspecified)
not listed: [2]
inactive: all other assays above

O=C(O)C(F)(F)C(F)(F)C(F)(F)C(F)(F)C(F)(F)C(F)(F)C(F)(F)C(F)(F)C(F)(F)C(F)F
active: [1] 18.8 µM | [7] 26.6 µM
inactive: all other assays above

CCc1c(Br)c(Br)c(Br)c(Br)c1Br
active: [10] 16.4 µM
not listed: [2]
inactive: all other assays above

N=C(N)C(F)(F)C(F)(F)C(F)(F)C(F)(F)C(F)(F)C(F)(F)C(F)(F)F
active: [3] 111 µM | [5] 211 µM | [7] 150 µM
not listed: [2]
inactive: all other assays above

CCCCCCOC(=O)c1ccccc1O
inactive: all assays above

CC/C=C\CCOC(=O)c1ccccc1
not listed: [2]
inactive: all other assays above
